Source: PubChem BioAssay
A selection: hits, their analogues and other compounds. The true share with any hit is near 3.5%.
MITF inh: human MITF inhibition, primary screen; O75030; AlphaScreen MITF homodimerization, bead proximity signal; inhibition, % at 2.6 µM; 0.91% of 650,000 active; AID 1259374; in the data active means inhibition above about 50%
FBW7 act: human FBW7 E3 ligase activation, primary screen; normalized activity (activation), % at 26.1 µM; Q969H0; AID 1259310; 0.13% of 650,000 active; AlphaScreen FBW7–phospho-cyclin E peptide binding, activator screen; in the data active means normalized activity above about 1.9%;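 further: purified mutant Fbw7 with reduced substrate affinity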
GPR151 ag: activators of human GPR151 | Q8TDV0 | PathHunter beta-arrestin GPR151 cells, luminescence | activation, % at 11.2 µM | 1% of 650,000 active | AID 1508602; in the data active means activation above about 4.9%
TEAD-YAP inh: TEAD-YAP interaction inhibition; inhibition, % at 9.12 µM; HEK-TIYL cells, TEAD-Gal4/YAP UAS-luciferase luminescence; AID 1259422; 1.4% of 640,000 active; in the data active means inhibition above about 32%
GPR151 confirm: human GPR151 activation, confirmation screen | 6,700 tested, under 10 active | activation, % at 11.2 µM | shares compounds with GPR151 ag | GPR151 PathHunter beta-arrestin cells, luminescence, 90 min; % of EA-reagent control over plate median;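 active means mean percent activation across replicates above the confirmation screen cutoff of 4.91%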
GPR119 counter: activates human GPR119 in a GPR151 counter-screen. shares compounds with GPR151 ag. GPR119 PathHunter beta-arrestin cells, luminescence, 90 min; 0 = compound-well median, 100 = enzyme-acceptor control. activation, % at 11.2 µM. 0.3% of 6,700 active;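 active means mean percent activation in the counterscreen above 29.09%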;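 further: counterscreen on off-target GPR119 to flag nonselective hits from the GPR151 activator screen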
Of the large screens only hits and unclear results are named; the others gave an inactive call (follow-up assays come after a bar, where shown).

CCC(C)n1c(=N)c(C(=O)NC2CCCCC2)cc2c(=O)n3cccc(C)c3nc21 (stereo not given)	GPR151 ag 5.2 | GPR151 confirm inactive | GPR119 counter inactive
CCOC(=O)c1c(NC(=O)CSc2nnc3ccccn23)sc2c1CCCC2	GPR151 ag 6.8 | GPR151 confirm inactive | GPR119 counter inactive
COc1ccc(NC(=S)Nc2ccc(S(N)(=O)=O)cc2)c(OC)c1	none
CCOC(=O)c1c[nH]c2c(F)ccc(C)c2c1=O	none
COc1cc(Cl)c(C)cc1NC(=O)COC(=O)C(CC(C)C)NC(N)=O (stereo not given)	none
CC(Oc1cccc(Cl)c1)C(=O)Nc1nccs1 (stereo not given)	GPR151 ag 6.0 | GPR151 confirm inactive | GPR119 counter inactive
CC1CCCCN1C(=O)COc1ccc(S(=O)(=O)N2CCCC2)cc1[N+](=O)[O-] (stereo not given)	none
COc1ccc(Cl)cc1NC(=O)CN(c1cccc(Cl)c1)S(C)(=O)=O	GPR151 ag 6.8 | GPR151 confirm inactive | GPR119 counter inactive
CCNC(=O)/C(=C/c1cccc([N+](=O)[O-])c1)NC(=O)c1ccc(C)cc1	GPR151 ag 5.9 | GPR151 confirm inactive | GPR119 counter inactive
Cc1ccc(C(=O)N2CCCC2)cc1I	none
O=C(NCCCO)c1cccc([N+](=O)[O-])c1	GPR151 ag 5.1 | GPR151 confirm inactive | GPR119 counter inactive
CNC(=O)c1ncccc1Nc1cc(Nc2ccc(C(=O)N(C)C)cc2OC)ncc1C(F)(F)F	none
CCOC(=O)c1sc(N/C(=C/C(=O)c2ccccc2)C(=O)O)cc1C	GPR151 ag 9.0 | GPR151 confirm inactive | GPR119 counter inactive
COc1cccc(CNC(=O)c2cn3cc(-c4cn[nH]c4)ccc3n2)c1	none
COc1ccc(C(=O)N2CCN(Cc3ccc(C)cc3)CC2)cc1OC	none
Cc1ccc(O)c(NC(=O)c2cnn3cc(Br)cnc23)c1	GPR151 ag 7.5 | GPR151 confirm inactive | GPR119 counter inactive
CC(=O)Nc1cccc(-c2cnc3c(N4CCN(C)CC4)nccn23)c1	none
O=C(c1ccncc1)N1CC[C@@H]2[C@H](CCCN2C(=O)c2ccccc2C(F)(F)F)C1	none
Cc1ccc(NC(=O)N2CCCC2C(=O)Nc2ccccc2)cc1 (stereo not given)	none
Cc1ccc(N=c2c([N+](=O)[O-])nn(-c3cccc(Cl)c3)n2O)cc1	none
CC(=O)COc1ccc2c(oc(=O)c3ccccc32)c1C	GPR151 ag 7.0 | GPR151 confirm inactive | GPR119 counter inactive
CCOC(=O)c1c(C)n(C)c2ccc(OCC#N)cc12	GPR151 ag 7.1 | GPR151 confirm inactive | GPR119 counter inactive
CCCOc1ccc(C2C(C(=O)OC(C)C)=C(C)NC3=C2C(=O)CC(c2ccccc2)C3)cc1OC (stereo not given)	none
Cc1ccc(C(=O)NCc2ccco2)c(Cl)c1	GPR151 ag 8.7 | GPR151 confirm inactive | GPR119 counter inactive
O=C1CCCN1CCn1cnc2c(Nc3ccc4c(c3)OCO4)nc(N3CCN(Cc4ccc5c(c4)OCO5)CC3)nc21	GPR151 ag 5.1 | GPR151 confirm inactive | GPR119 counter inactive
Cc1cc(F)ccc1S(=O)(=O)Nc1cc2c(C(=O)O)c(C)oc2c2ccccc12	GPR151 ag 6.4 | GPR151 confirm inactive | GPR119 counter inactive
Cc1ccnc(NC(c2cccc(C)n2)c2ccc3cccnc3c2O)c1 (stereo not given)	none
CCC(C)c1ccccc1NC(=S)NC(C)=O (stereo not given)	GPR151 ag 31.1 | GPR151 confirm inactive | GPR119 counter inactive
COc1cc(/C=c2\sc3nc(-c4ccncc4)nn3c2=O)ccc1OC(C)=O	GPR151 ag 4.9 | GPR151 confirm inactive | GPR119 counter inactive
CNC(=O)/C(C#N)=C/c1c(Oc2ccc(C(C)(C)C)cc2)nc2ccccn2c1=O	none
COc1cc(/C=C2\NC(=S)NC2=O)ccc1O	none
COc1ccc(NC(=O)c2cc(-c3ccccc3O)no2)cc1OC	GPR151 ag 5.5 | GPR151 confirm inactive | GPR119 counter inactive
CCCCC1CN(CCC(=O)NCc2c(C)nn(CC)c2C)Cc2ccccc2O1 (stereo not given)	GPR151 ag 7.5 | GPR151 confirm inactive | GPR119 counter inactive
COC(=O)C1=CN(Cc2ccc(OC)c(OC)c2)C=C(C(=O)OC)C1c1ccc(F)c(Br)c1	none
COc1ccccc1OCC(=O)Nc1nc(-c2cccs2)c(NC(C)=O)s1	GPR151 ag 14 | GPR151 confirm inactive | GPR119 counter inactive
